This passage reports AC50 and outcome results from PubChem BioAssay (EPA / NIEHS).

A short description of assay [1]: ATG_CRE_CIS: Attagene CIS-FACTORIAL HepG2 Assay for human cAMP Responsive Element (CRE) binding protein 3 (AID 2282926). The conditions noted are these: HepG2 CRE cis-reporter, Attagene multiplexed mRNA; actives raise or lower the signal. Summed up:
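HepG2 cells transiently transfected with a multiplexed reporter library (CRE-driven unit among them) were dosed for 24 h. Reporter mRNA was quantified by RT-PCR, fluorescent labelling, HpaI digestion and capillary electrophoresis, with bidirectional fitting against DMSO baseline.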

In assay [2] the target is CCAAT/enhancer-binding protein beta (Homo sapiens) (UniProt P17676). Kind of assay: ATG_C_EBP_CIS: Attagene CIS-FACTORIAL HepG2 Assay for human CCAAT/Enhancer Binding Protein (C/EBP) beta (AID 2282927). The conditions noted are these: HepG2 Attagene cis-factorial transcription factor reporter; actives raise or lower the signal. In outline: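 HepG2, transient MRTU transfection, 24 h treatment. RT-PCR plus CE fluorescence; DMSO negative control, bidirectional fit.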

A short description of assay [3]: ATG_CMV_CIS: Attagene CIS-FACTORIAL HepG2 Assay for human CMV (Internal Marker) (AID 2282928).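 Also: endpoint acts as a background internal control marker rather than a target.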 The conditions noted are these: HepG2 CMV promoter reporter, transcription factor profiling; actives raise or lower the signal. Summed up:
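HepG2 cells transiently transfected with multiple cis-regulated reporter units; 24 h compound exposure. Reporter mRNA quantified by RT-PCR, 6-FAM primer-extension labeling, HpaI digestion and capillary electrophoresis; bidirectional fitting against DMSO baseline.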

Assay [4] can be described thus: ATG_DR4_LXR_CIS: Attagene CIS-FACTORIAL HepG2 Assay for human Liver X Receptor (LXR), DR4 submotif (AID 2282929). The conditions noted are these: HepG2 Attagene DR4 cis-reporter, mRNA transcription; actives raise or lower the signal. Summed up:
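HepG2 cells transiently transfected with cis-promoter-driven multiplexed reporter units (DR4 element) were dosed for 24 h. Reporter mRNA was quantified by RT-PCR, fluorescent primer extension, HpaI digestion and capillary electrophoresis; bidirectional fitting versus DMSO baseline.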

Assay [5] concerns the target Aryl hydrocarbon receptor (Homo sapiens) (UniProt P35869). Description: ATG_Ahr_CIS: Attagene CIS-FACTORIAL HepG2 Assay for human Aryl Hydrocarbon Receptor (Ahr) (AID 2282930). The conditions noted are these: HepG2 AhR cis-factorial reporter transcription; actives raise or lower the signal. In outline: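 Endogenous factor activity is tracked through cis-promoter reporter units transfected into HepG2 cells. Transcript levels at 24 h are read by fluorescent RT-PCR and capillary electrophoresis, with activity in either direction scored relative to DMSO.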

A short description of assay [6]: ATG_AP_1_CIS: Attagene CIS-FACTORIAL HepG2 Assay for human Activator Protein 1 (AP-1) (AID 2282931). The conditions noted are these: HepG2 Attagene cis-factorial AP-1 reporter mRNA; actives raise or lower the signal. In outline: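 HepG2 cells transiently transfected with cis-element-driven multiplex reporter units; 24 h compound exposure. Reporter mRNA quantified by RT-PCR, FAM-labelled fragments resolved by capillary electrophoresis; bidirectional fit versus DMSO baseline.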

Assay [7] can be described thus: ATG_AP_2_CIS: Attagene CIS-FACTORIAL HepG2 Assay for human Activator Protein 2 (AP-2) (AID 2282932). The conditions noted are these: HepG2 AP-2 cis-reporter, Attagene transcription factor profiling; actives raise or lower the signal. In outline:
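Multiplexed mRNA reporter assay in HepG2: cis-regulated units report endogenous factor activity after 24 h treatment. Fluorescence from capillary electrophoresis of RT-PCR products gives the signal, with DMSO as baseline.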

The nature of assay [8]: ATG_BRE_CIS: Attagene CIS-FACTORIAL HepG2 Assay for human Bone Morphogenetic Protein (BMP) Response Element (BRE) (AID 2282933). The conditions noted are these: HepG2 BMP response element reporter, Attagene transcription factor profiling; actives raise or lower the signal. In outline: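 Endogenous transcription factor activity at a BMP response element was monitored in transfected HepG2 cells 24 h after dosing. Fluorescent RT-PCR products were resolved by capillary electrophoresis, and activity was fitted in both directions versus DMSO.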

The target of assay [9] is Retinoic acid receptor alpha (Homo sapiens) (UniProt P10276). Kind of assay: ATG_DR5_RAR_CIS: Attagene CIS-FACTORIAL HepG2 Assay for human Retinoic Acid Receptor Alpha (RARE), DR5 submotif (AID 2282934). The conditions noted are these: HepG2 Attagene cis-factorial RARE DR5 reporter, mRNA; actives raise or lower the signal. In outline:
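After 24 h of chemical exposure, transiently transfected HepG2 cells were lysed for total RNA; the DR5-regulated reporter transcript was quantified via RT-PCR and capillary electrophoresis, with activity fitted bidirectionally against DMSO.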

Assay [10] addresses Transcription factor E2F1 (Homo sapiens) (UniProt Q01094). Kind of assay: ATG_E2F_CIS: Attagene CIS-FACTORIAL HepG2 Assay for human E2F Transcription Factor 1 (AID 2282935). The conditions noted are these: HepG2 Attagene cis-reporter, E2F reporter RNA transcripts; actives raise or lower the signal. Summed up: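 Measures reporter transcript levels via RT-PCR with capillary electrophoresis detection in HepG2 cells harboring cis-regulated reporter units; 24 h post-dose; bidirectional curve fitting with DMSO as baseline.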

Assay [11] is described as follows: ATG_E_Box_CIS: Attagene CIS-FACTORIAL HepG2 Assay for human Enhancer Box (E-box) (AID 2282936). The conditions noted are these: HepG2 E-box cis-reporter transcription, actives raise or lower the signal. In outline: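 First, HepG2 cells receive multiple cis-regulated reporter constructs by transient transfection. Next, chemicals are applied for 24 h. Finally, reporter mRNA is quantified via RT-PCR and capillary electrophoresis, with DMSO as baseline.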

Assay [12] in a line: ATG_M_61_CIS: Attagene CIS-FACTORIAL HepG2 Assay for M61 Transcription Factor (Internal Marker) (AID 2282937). The conditions noted are these: HepG2 Attagene CIS-FACTORIAL M61 internal marker reporter; actives raise or lower the signal. In outline:
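HepG2 cells transiently transfected with cis-element-driven multiple reporter transcription units, dosed for 24 h. Reporter mRNA measured by RT-PCR, 6-FAM primer-extension labelling, HpaI digestion and capillary electrophoresis; bidirectional fit versus DMSO baseline.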

A short description of assay [13]: ATG_EGR_CIS: Attagene CIS-FACTORIAL HepG2 Assay for human Early Growth Response 1 (EGR1) (AID 2282938). The conditions noted are these: HepG2 Attagene CIS-FACTORIAL EGR reporter mRNA; actives raise or lower the signal. In outline:
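HepG2 cells transiently transfected with cis-promoter-driven multiplexed reporter transcription units; reporter mRNA measured 24 h after compound dosing by RT-PCR, 6-FAM primer extension, HpaI digestion and capillary electrophoresis. Bidirectional fit versus DMSO baseline.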

Assay [14] is described as follows: ATG_M_19_CIS: Attagene CIS-FACTORIAL HepG2 Assay for M19 Transcription Factor (Internal Marker) (AID 2282939). The conditions noted are these: HepG2 Attagene CIS-FACTORIAL M19 internal marker reporter; actives raise or lower the signal. Summed up:
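Background-control endpoint from a multiplexed HepG2 reporter panel. Cells carrying cis-regulated reporter constructs are treated 24 h, then reporter transcripts are amplified, fluorescently labelled and sized by capillary electrophoresis. DMSO defines baseline.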

Assay [15] is described as follows: ATG_ERE_CIS: Attagene CIS-FACTORIAL HepG2 Assay for Estrogen Response Element (ERE) (AID 2282940). The conditions noted are these: HepG2 ERE cis-reporter, Attagene RNA transcript; actives raise or lower the signal. Summed up:
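Cells used were human hepatoma HepG2, transfected with multiple reporter transcription units under cis-regulatory promoters. Reporter mRNA, read 24 h post-dosing via fluorescent RT-PCR products on capillary electrophoresis, was fitted bidirectionally relative to DMSO.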

Assay [16] can be described thus: ATG_Ets_CIS: Attagene CIS-FACTORIAL HepG2 Assay for human Erythroblast Transformation Specific (ETS) (AID 2282941). The conditions noted are these: HepG2 ETS cis-reporter transcription, actives raise or lower the signal. In outline: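 HepG2 cells transiently transfected with cis-promoter reporter transcription units were dosed for 24 h; reporter mRNA was measured by RT-PCR, 6-FAM primer extension, HpaI digestion and capillary electrophoresis, with bidirectional fitting against DMSO baseline.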

For assay [17], the target named is Hepatocyte nuclear factor 3-beta (Homo sapiens) (UniProt Q9Y261). Kind of assay: ATG_FoxA2_CIS: Attagene CIS-FACTORIAL HepG2 Assay for human Forkhead box A2 (FOXA2) (AID 2282942). The conditions noted are these: HepG2 cis-reporter transcription factor activity, 24 h; actives raise or lower the signal. In outline: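 HepG2 cells transiently transfected with multiple cis-regulated reporter transcription units, dosed for 24 h. Reporter mRNA measured by RT-PCR, 6-FAM labelling, HpaI digestion and capillary electrophoresis; bidirectional fitting against DMSO baseline.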

Assay [18] is described as follows: ATG_FoxO_CIS: Attagene CIS-FACTORIAL HepG2 Assay for human Forkhead box O (FoxO) (AID 2282943). The conditions noted are these: HepG2 Attagene cis-reporter, FoxO element, mRNA; actives raise or lower the signal. In outline: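 Transfected HepG2 reporter cells exposed to test chemical for 24 h; reporter RNA measured by reverse transcription, PCR and fluorescent capillary electrophoresis; curves fitted for increases and decreases against DMSO.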

Assay [19] is described as follows: ATG_GATA_CIS: Attagene CIS-FACTORIAL HepG2 Assay for human GATA Binding Protein (AID 2282944). The conditions noted are these: HepG2 GATA cis-element reporter, Attagene multiplex mRNA; actives raise or lower the signal. In outline:
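Endogenous transcription factor activity was captured through cis-promoter-driven reporters in transfected HepG2 cells. After 24 h exposure, reporter transcripts were quantified by RT-PCR with fluorescent capillary electrophoresis, and responses fitted both directions against DMSO.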

Assay [20] is described as follows: ATG_GLI_CIS: Attagene CIS-FACTORIAL HepG2 Assay for human Zinc Finger Protein GLI1 (AID 2282945). The conditions noted are these: HepG2, Attagene cis-factorial reporter mRNA, GLI element; actives raise or lower the signal. Summed up:
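Transiently transfected HepG2 cells report endogenous transcription factor activity via cis-element-driven reporter units. After 24 h compound exposure, reporter mRNA was measured by RT-PCR with capillary electrophoresis; bidirectional fitting against DMSO baseline.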

Calls of active or inactive are those of the source. The calls were made as follows: active = hit-call score of the fitted dose curve at least 0.9, where 1 is the maximum; inactive = score below 0.9.

Transcription factor E2F1 (Homo sapiens), sequence (Q01094 whole entry, looked up): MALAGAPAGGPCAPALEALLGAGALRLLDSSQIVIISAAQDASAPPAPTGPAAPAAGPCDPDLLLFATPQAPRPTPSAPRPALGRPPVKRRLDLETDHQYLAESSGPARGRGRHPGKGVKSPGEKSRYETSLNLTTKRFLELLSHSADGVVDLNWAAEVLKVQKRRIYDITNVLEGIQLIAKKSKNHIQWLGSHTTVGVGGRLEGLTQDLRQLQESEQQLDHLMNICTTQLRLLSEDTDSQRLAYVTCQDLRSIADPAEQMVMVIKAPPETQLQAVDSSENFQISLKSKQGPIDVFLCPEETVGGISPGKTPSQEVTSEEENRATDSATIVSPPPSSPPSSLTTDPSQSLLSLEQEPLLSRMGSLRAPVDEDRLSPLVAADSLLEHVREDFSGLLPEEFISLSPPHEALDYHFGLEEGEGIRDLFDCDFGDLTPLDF
Hepatocyte nuclear factor 3-beta (Homo sapiens), sequence (Q9Y261 whole entry, looked up): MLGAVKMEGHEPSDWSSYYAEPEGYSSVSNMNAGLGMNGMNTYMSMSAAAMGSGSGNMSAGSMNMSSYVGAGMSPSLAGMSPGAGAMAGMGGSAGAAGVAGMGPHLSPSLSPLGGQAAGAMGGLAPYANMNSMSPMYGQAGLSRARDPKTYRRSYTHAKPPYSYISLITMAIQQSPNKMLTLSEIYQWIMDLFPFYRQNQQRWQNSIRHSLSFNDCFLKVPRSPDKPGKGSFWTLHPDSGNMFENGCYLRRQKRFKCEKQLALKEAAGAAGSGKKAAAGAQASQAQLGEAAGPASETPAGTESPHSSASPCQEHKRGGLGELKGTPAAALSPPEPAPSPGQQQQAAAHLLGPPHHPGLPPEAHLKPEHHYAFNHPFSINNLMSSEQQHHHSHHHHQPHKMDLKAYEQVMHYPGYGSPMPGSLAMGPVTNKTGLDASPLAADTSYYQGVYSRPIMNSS
CCAAT/enhancer-binding protein beta (Homo sapiens), sequence (P17676 whole entry, looked up): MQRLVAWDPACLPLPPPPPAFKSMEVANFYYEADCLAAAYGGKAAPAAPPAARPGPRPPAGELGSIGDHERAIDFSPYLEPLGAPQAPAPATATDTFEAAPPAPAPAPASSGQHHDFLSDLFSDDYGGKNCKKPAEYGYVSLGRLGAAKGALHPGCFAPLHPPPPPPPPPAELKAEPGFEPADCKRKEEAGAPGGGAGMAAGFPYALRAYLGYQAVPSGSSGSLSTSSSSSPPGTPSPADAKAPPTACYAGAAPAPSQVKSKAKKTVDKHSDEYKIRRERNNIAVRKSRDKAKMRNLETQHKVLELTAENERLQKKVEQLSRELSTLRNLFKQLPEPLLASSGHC
Aryl hydrocarbon receptor (Homo sapiens), sequence (P35869 whole entry, looked up): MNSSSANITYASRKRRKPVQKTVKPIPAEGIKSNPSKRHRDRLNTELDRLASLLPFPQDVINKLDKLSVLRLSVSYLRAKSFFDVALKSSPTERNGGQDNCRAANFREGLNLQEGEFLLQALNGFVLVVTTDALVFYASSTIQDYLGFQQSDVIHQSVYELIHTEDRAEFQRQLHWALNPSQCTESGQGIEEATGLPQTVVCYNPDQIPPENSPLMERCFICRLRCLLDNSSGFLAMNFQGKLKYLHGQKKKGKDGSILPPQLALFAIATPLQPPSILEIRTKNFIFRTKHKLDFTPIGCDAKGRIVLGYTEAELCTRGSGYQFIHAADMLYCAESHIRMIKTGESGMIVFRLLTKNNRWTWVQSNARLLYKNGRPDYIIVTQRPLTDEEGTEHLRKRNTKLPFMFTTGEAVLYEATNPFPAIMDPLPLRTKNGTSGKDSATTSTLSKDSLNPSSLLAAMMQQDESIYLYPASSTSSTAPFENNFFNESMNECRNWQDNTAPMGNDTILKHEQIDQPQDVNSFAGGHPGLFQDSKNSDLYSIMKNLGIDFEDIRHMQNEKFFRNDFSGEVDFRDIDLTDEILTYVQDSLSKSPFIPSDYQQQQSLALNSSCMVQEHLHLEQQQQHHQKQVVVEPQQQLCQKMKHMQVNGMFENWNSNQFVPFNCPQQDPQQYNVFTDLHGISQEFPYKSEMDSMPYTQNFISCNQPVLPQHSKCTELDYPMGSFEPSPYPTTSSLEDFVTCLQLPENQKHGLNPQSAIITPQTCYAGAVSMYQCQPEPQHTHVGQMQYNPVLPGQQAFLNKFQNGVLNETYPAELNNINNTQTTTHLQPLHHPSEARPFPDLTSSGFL
Retinoic acid receptor alpha (Homo sapiens), sequence (P10276 whole entry, looked up): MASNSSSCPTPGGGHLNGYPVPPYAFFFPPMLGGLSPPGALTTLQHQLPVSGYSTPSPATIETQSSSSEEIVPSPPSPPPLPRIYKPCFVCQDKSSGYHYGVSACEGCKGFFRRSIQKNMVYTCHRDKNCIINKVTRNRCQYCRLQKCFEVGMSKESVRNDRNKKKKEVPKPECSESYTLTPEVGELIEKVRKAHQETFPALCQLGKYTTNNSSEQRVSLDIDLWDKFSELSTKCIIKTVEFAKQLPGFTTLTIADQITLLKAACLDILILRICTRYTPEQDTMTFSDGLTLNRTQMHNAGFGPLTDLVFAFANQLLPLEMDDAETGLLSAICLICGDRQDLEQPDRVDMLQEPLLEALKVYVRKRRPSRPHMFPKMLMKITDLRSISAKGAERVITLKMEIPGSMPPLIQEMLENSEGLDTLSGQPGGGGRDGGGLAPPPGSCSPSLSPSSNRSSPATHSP

Consider `CCCCC(CC)CCC(CC(C)C)OS(=O)(=O)O` (stereo not given), for which the AC50 was 142 µM (active) in [1] and 139 µM (active) in assay [6]. Besides, the outcome in assay [2], in assay [3], in assay [4], in [5], in assay [7] and in [8] was inactive. Moreover, the molecule was classed as inactive in assay [9], in assay [10], in [11], in [12], in [13] and in assay [14]. Further, the call in [15], in [16], in [17], in assay [18], in assay [19] and in assay [20] was inactive.
With `C[Si](C)(CCCN)O[Si](C)(C)CCCN`, the result in assay [1], in assay [2], in [3], in [4], in assay [5] and in [6] was inactive. The molecule was classed as inactive in [7], in assay [8], in assay [9], in assay [10], in assay [11] and in [12]. Also, the molecule was called inactive in assay [13], in [14], in [15], in assay [16], in assay [17] and in assay [18]. The molecule was called inactive in [19] and in [20].
Consider `O=P(O)(O)Oc1ccccc1`, for which the call in [1], in assay [2], in assay [3], in [4], in assay [5] and in assay [6] was inactive. The result in assay [7], in [8], in assay [9], in assay [10], in assay [11] and in [12] was inactive. The outcome in assay [13], in assay [14], in assay [15], in assay [16], in assay [17] and in assay [18] was inactive. The result in assay [19] and in [20] was inactive.
